Results reported in PubChem BioAssay.
Calls of active or inactive are those of the source.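 How the source made its calls, unless noted: active means fluorescence slope higher than the sample average by over 3 SD (cut at about -0.22 in these data, passing the limit was not always enough); inactive means the rest.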

Legend:
[1] = inhibitors of TNFa-induced NFkB p65 translocation, primary screen, imaging, HUVEC, MLSMR starter and 10KST1 sets (AID 438;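 active means inhibition above 20% together with a positive visual image hit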;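 further: compound added about 3h40 before a 20 min TNFalpha stimulation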;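 on inhibition: signal is the nuclear over cytoplasmic p65 intensity ratio per well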); conditions: HUVEC TNFa-induced p65 nuclear translocation; cell count: measured here: nuclei count (cytotoxicity indicator), at 2.08 µM; inhibition: at 2 µM, stronger effect = higher value, 0% TNFa-plus-vehicle, 100% no-TNFa wells
[2] = inhibitors of mutant huntingtin aggregation, primary screen, imaging, exon1htt(103Q)mCFP cells, high-content imaging (AID 483;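 active means visual image review flags a hit and inhibition of aggregation exceeds 20%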;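 further: compound exposure lasted 3 days before fixation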;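 on nuclei count: percent of the per-plate median nuclei count of sample wells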); conditions: exon1htt(103Q)mCFP cell line, aggregate imaging, at 2 µM; inhibition of aggregation: stronger effect = higher value; nuclei count: measured here: cell count, toxicity
[3] = inhibitors of E-selectin induction by TNFa, primary screen, imaging, HUVEC, immunofluorescence, MLSMR starter and 10KST1 sets (AID 487;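 active means visually confirmed hit in the image check and inhibition above 20%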;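 on inhibition: signal is fraction of cell area covered by stained E-selectin grains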;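 on nuclei count: 100% = median nuclei count of all wells on the same plate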); conditions: HUVEC TNFalpha-induced E-selectin immunofluorescence imaging, at 2 µM; inhibition: stronger effect = higher value; nuclei count: measured here: cell number, toxicity
[4] = target: Voltage-gated potassium channel subunit beta-2 (Rattus norvegicus) (UniProt P62483); experiment: KvBeta enzyme negative modulators, primary screen, biochemical, NADPH fluorescence (AID 622); conditions: recombinant KvBeta, 4-cyanobenzaldehyde reduction, at 10 µM, stronger effect = higher value;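 further: slope of raw intensity against log time taken from 70 to 1610 s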
[5] = target: Voltage-gated potassium channel subunit beta-2 (Rattus norvegicus) (UniProt P62483); experiment: KvBeta positive modulators, primary screen, biochemical, NADPH fluorescence (AID 623;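 active means NADPH fluorescence slope more negative than the mean of all samples by about 3 SD, 99.7% confidence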;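 further: fluorescence intensity change per second fitted from 20 to 320 s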); conditions: Recombinant KvBeta, NADPH fluorescence decrease slope, 10 min; at 10 µM; stronger effect = lower value
[6] = target: Alpha-2C adrenergic receptor (Homo sapiens) (UniProt P18825); experiment: modulators of alpha2C/GIRK thallium flux, primary screen, cell-based, HEK293 alpha2C/GIRK1/2 (AID 624;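 active means fluorescence slope after compound addition differing from the mean of all screened samples at 99.7% confidence, in either direction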;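 further: slope of fluorescence ratio to pre-addition baseline per second over 15 to 24 s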); conditions: thallium flux BTC fluorescence, at 10 µM, actives lie on both sides
[7] = inhibitors of Sendai virus-induced IRF3 signaling, primary screen, TLR/RLR signaling modifier project, cell-based, Sendai virus stimulus, luciferase, 10K MLSCN set (AID 602276;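 active means inhibition at or above 50% at 10 µM; inactive means inhibition below 50%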;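 further: firefly luciferase from ISG56 promoter only with Renilla not read in this screen; 0% = Sendai virus plus DMSO and 100% = medium plus DMSO without virus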); conditions: HEK293 RL24 IRF3 luciferase reporter, at 10 µM, stronger effect = higher value
[8] = inhibitors of poly I:C-induced TLR3 signaling, primary screen, cell-based, poly I:C stimulus, luciferase, 10K MLSCN set (AID 602277;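 active means inhibition of the reporter signal at or above 50%; inactive means inhibition below 50%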); conditions: HEK293-TLR3 RL24 IRF3 luciferase reporter, at 10 µM, stronger effect = higher value

Voltage-gated potassium channel subunit beta-2 (Rattus norvegicus), sequence (P62483 whole entry, looked up): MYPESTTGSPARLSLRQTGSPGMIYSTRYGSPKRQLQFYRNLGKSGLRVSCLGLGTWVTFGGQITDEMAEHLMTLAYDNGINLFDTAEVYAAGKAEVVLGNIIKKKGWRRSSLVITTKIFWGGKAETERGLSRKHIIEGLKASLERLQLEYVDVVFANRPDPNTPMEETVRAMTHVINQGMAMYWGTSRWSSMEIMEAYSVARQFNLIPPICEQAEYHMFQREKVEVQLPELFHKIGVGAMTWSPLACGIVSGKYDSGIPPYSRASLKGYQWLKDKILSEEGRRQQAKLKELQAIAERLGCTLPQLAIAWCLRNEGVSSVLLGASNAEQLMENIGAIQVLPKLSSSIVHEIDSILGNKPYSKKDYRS
Alpha-2C adrenergic receptor (Homo sapiens), sequence (P18825 whole entry, looked up): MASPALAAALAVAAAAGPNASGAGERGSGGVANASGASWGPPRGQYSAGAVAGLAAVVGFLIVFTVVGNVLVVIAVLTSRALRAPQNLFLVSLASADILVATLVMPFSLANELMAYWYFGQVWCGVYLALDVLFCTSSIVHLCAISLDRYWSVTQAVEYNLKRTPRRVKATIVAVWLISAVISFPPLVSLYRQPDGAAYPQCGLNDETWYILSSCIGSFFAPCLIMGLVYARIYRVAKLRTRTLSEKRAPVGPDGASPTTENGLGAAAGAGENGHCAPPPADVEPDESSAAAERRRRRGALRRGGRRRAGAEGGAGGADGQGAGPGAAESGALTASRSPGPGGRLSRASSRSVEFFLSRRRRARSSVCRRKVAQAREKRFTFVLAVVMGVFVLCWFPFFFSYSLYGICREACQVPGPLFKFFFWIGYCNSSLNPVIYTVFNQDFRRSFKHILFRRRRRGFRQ

| Compound | cell count [1] | inhibition [1] | inhibition of aggregation [2] | nuclei count [2] | inhibition [3] | nuclei count [3] | fluorescence slope [4] | NADPH fluorescence slope [5] | slope [6] | inhibition [7] | inhibition [8] |
| --- | --- | --- | --- | --- | --- | --- | --- | --- | --- | --- | --- |
| N=c1c(C(=O)NCc2ccc3c(c2)OCO3)cc2c(=O)n3ccccc3nc2n1Cc1cccnc1 | 690 | -5.2% (inactive) | -21.7% (inactive) | 72.7% | -18.5% (inactive) | 109% | -0.427 (inactive) | 3.2e-05 (inactive) | 0.00617 (inactive) | 13.3% (inactive) | 23.4% (inactive) |
| COc1cc(NS(=O)(=O)N2CCCC2)cc(OC)c1OC | 712 | 0.7% (inactive) | 9% (inactive) | 95.3% | -115% (inactive) | 128% | -0.498 (inactive) | -1.9e-05 (inactive) | 0.00502 (inactive) | 7.48% (inactive) | 16.9% (inactive) |
| C=CCn1c(Br)nc2c1c(=O)[nH]c(=O)n2C | 372 | -4.7% (inactive) | 8.4% (inactive) | 92.3% | -62% (inactive) | 116% | -0.373 (inactive) | -3.1e-05 (inactive) | 0.00545 (inactive) | 15.8% (inactive) | 9.88% (inactive) |
| CCCSC1=C(C#N)C(c2cc(OC)ccc2OC)CC(=O)N1 (stereo unspecified) | 674 | 5.8% (inactive) | 10.8% (inactive) | 114% | -61.3% (inactive) | 116% | -0.518 (inactive) | -4.2e-05 (inactive) | 0.00728 (inactive) | 18.1% (inactive) | 25.8% (inactive) |
| O=C(Oc1ccc2ccc(OC(=O)N3CCOCC3)cc2c1)N1CCOCC1 | 388 | 6.8% (inactive) | -8.9% (inactive) | 107% | -7.5% (inactive) | 111% | -0.238 (inactive) | -1.6e-05 (inactive) | 0.00539 (inactive) | -2.44% (inactive) | -16.2% (inactive) |
| CCC(=O)Nc1c(C#N)c2nc3ccccc3nc2n1-c1ccccc1C | 311 | -1.9% (inactive) | 11.4% (inactive) | 83.9% | -20.8% (inactive) | 95.9% | -0.0512 (inactive) | 7.8e-06 (inactive) | 0.00349 (inactive) | 12.6% (inactive) | 21.8% (inactive) |
| Cc1nnc2ccc(N3CCN(c4cccc(C(F)(F)F)c4)CC3)nn12 | 596 | 5.5% (inactive) | -64.5% (inactive) | 32.1% | -68.3% (inactive) | 134% | -0.505 (inactive) | -1.3e-05 (inactive) | 0.00619 (inactive) | 3.49% (inactive) | 11.9% (inactive) |
| CCOc1cc(C(=O)N(C)Cc2cc3cc(OC)ccc3[nH]c2=O)cc(OCC)c1OCC | 394 | 4% (inactive) | 18.6% (inactive) | 83.8% | -174% (inactive) | 211% | -0.207 (inactive) | -1.5e-05 (inactive) | 0.00515 (inactive) | 15.8% (inactive) | 18.6% (inactive) |
| C=CCn1c(CC#N)nnc1N1CCOCC1 | 481 | 0.7% (inactive) | -15% (inactive) | 116% | -92% (inactive) | 118% | -0.487 (inactive) | 2.7e-05 (inactive) | 0.00619 (inactive) | 6.66% (inactive) | 13.3% (inactive) |
| COCCn1c(C)cc(C(=O)CSc2nc3ccccc3c(=O)[nH]2)c1C | 287 | -9.5% (inactive) | -2.6% (inactive) | 95.3% | -22.3% (inactive) | 114% | -0.595 (inactive) | -3.8e-05 (inactive) | 0.00437 (inactive) | -28% (inactive) | -89.1% (inactive) |
| Cc1cc(C(=O)Nc2nc3c(s2)CCCC3)cs1 | 347 | 7.6% (inactive) | -12.3% (inactive) | 111% | -6.3% (inactive) | 107% | -0.532 (inactive) | 1.1e-05 (inactive) | 0.00523 (inactive) | -47% (inactive) | -131% (inactive) |
| Cn1c(=O)c(=O)n(C)c2cc(S(=O)(=O)CCC(=O)N3CCOCC3)ccc21 | 773 | 0.9% (inactive) | 22.5% (inactive) | 93% | -79.8% (inactive) | 113% | -0.569 (inactive) | -1.9e-06 (inactive) | 0.00791 (inactive) | 8.53% (inactive) | 5.94% (inactive) |
| CCCCCSc1nc2c(cnn2-c2ccccc2)c(=O)[nH]1 | 241 | -4.9% (inactive) | -3.4% (inactive) | 100% | -35.9% (inactive) | 125% | -0.399 (inactive) | -5.4e-05 (inactive) | 0.00382 (inactive) | 11.4% (inactive) | 27.5% (inactive) |
| CCOc1cc(CN2CCN(C(=O)c3ccco3)CC2)ccc1OC | 403 | -3% (inactive) | 8.5% (inactive) | 88.9% | 44.9% (inactive) | 104% | -0.33 (inactive) | -1.5e-05 (inactive) | 0.00559 (inactive) | 11.7% (inactive) | 21.2% (inactive) |
| C/C(=N\O)C(=O)C(CN1CCCCC1)CN1CCCCC1 | 386 | 0.5% (inactive) | -0.1% (inactive) | 89.2% | -144% (inactive) | 98.1% | -0.437 (inactive) | 1.9e-05 (inactive) | 0.00389 (inactive) | -5.16% (inactive) | 25.3% (inactive) |
| COC(=O)Cn1c(=O)c2c(nc3n2CC(C)CN3c2ccc(C)c(C)c2)n(C)c1=O (stereo unspecified) | 561 | -11% (inactive) | -7.5% (inactive) | 110% | -19.2% (inactive) | 118% | -0.535 (inactive) | -4.3e-05 (inactive) | 0.00607 (inactive) | 13.3% (inactive) | 36% (inactive) |
| COc1cccc(CNC(=O)CCS(=O)(=O)c2cccc3nsnc23)c1 | 667 | -6.5% (inactive) | -34.5% (inactive) | 112% | 8.1% (inactive) | 109% | -0.513 (inactive) | -3.9e-05 (inactive) | 0.00504 (inactive) | 13.8% (inactive) | 24.3% (inactive) |
| C=CCNC(=O)c1cc(-c2ccccc2O)on1 | 856 | -0.5% (inactive) | -0.2% (inactive) | 109% | -63.2% (inactive) | 113% | -0.588 (inactive) | -1.8e-05 (inactive) | 0.0069 (inactive) | -22.6% (inactive) | -96.4% (inactive) |
| COCCCNC(=O)Cn1cc2c(n1)CCC(C)C2 (stereo unspecified) | 767 | -6.1% (inactive) | -6% (inactive) | 104% | -27.6% (inactive) | 121% | -0.652 (inactive) | 2.7e-06 (inactive) | 0.00615 (inactive) | 4.22% (inactive) | 12.1% (inactive) |
| COCCn1c(SCC(=O)N(C(C)C)C(C)C)nnc1-c1cc2ccccc2cc1O | 362 | 0% (inactive) | 25.9% (inactive) | 88.5% | -1% (inactive) | 97.7% | -0.366 (inactive) | 1.3e-05 (inactive) | 0.00457 (inactive) | 11.9% (inactive) | 20.1% (inactive) |
| COc1ccccc1N1CCN(C(=O)c2cc(C3CC3)on2)CC1 | 626 | -8.7% (inactive) | -1.6% (inactive) | 85.4% | 1.1% (inactive) | 95.8% | -0.607 (inactive) | -3.3e-05 (inactive) | 0.00629 (inactive) | -5.11% (inactive) | 26.8% (inactive) |
| Cc1nc(CCNS(=O)(=O)c2cccs2)cs1 | 371 | -4.4% (inactive) | 6.9% (inactive) | 108% | -20.4% (inactive) | 102% | -0.566 (inactive) | 2.6e-05 (inactive) | 0.00608 (inactive) | -9.77% (inactive) | -22.4% (inactive) |
| O=C1C(C=NCCCn2ccnc2)=C(O)c2ccccc21 | 422 | 5.8% (inactive) | -8.1% (inactive) | 104% | -50.8% (inactive) | 113% | -0.589 (inactive) | -2.7e-05 (inactive) | 0.0063 (inactive) | 9.44% (inactive) | 37.1% (inactive) |
| CC(C)CC(=O)Nc1ccccc1-c1nnn(CC(=O)N2CCOCC2)n1 | 739 | -6.7% (inactive) | 1.9% (inactive) | 112% | 25.9% (inactive) | 106% | -0.497 (inactive) | -6.6e-05 (inactive) | 0.00487 (inactive) | 7.19% (inactive) | 13.9% (inactive) |
| COc1ccc(C2C(C#N)=C(N)Oc3cc4c(cc32)OCO4)cc1 (stereo unspecified) | 496 | 3.5% (inactive) | 4.7% (inactive) | 105% | -103% (inactive) | 110% | -0.401 (inactive) | -5.6e-05 (inactive) | 0.00586 (inactive) | -6.84% (inactive) | 59.4% (active) |
| CCN1CCN(C(c2ccc(F)cc2)c2nnnn2Cc2cccs2)CC1 (stereo unspecified) | 605 | -8.6% (inactive) | 1.9% (inactive) | 48.7% | -35.5% (inactive) | 96.1% | -0.339 (inactive) | 1.5e-05 (inactive) | 0.00582 (inactive) | 4.23% (inactive) | 21.4% (inactive) |
